From PubChem BioAssay come the findings set out here.

The test system of test [1] is PRMT1 (protein arginine N-methyltransferase 1). The experiment in a line: small molecules binding arginine methyltransferase PRMT1 – biochemical, small-molecule microarray, 635 nm fluorescence, primary screen (AID 1088).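 Also: binding of Prmt1 protein to compounds spotted on small-molecule microarray slides.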 The conditions noted are these: higher = more signal.
Test [2] in a line: growth effects on S. cerevisiae YJM789 – YJM789 clinical isolate, OD600, 24 h, basal, primary screen (AID 1089).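 Also: growth of clinical yeast isolate S. cerevisiae YJM 789 seeded 1000 cells per well; test concentration not given here.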 Conditions: higher = more signal, called active from +8 up or from −8 down.
Test [3] in a line: S. pombe growth modifiers, basal conditions – strain 972, OD600, 24 h, no modulator, primary screen (AID 1090).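 Also: basal condition with compound alone and no growth modifier present; test concentration not given here.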 The conditions noted are these: S. pombe 972 growth, higher = more signal, called active from +8 up or from −8 down.
A short description of test [4]: budding yeast growth modifiers under rapamycin – strain BY4716, OD600, 96 h, primary screen (AID 1091). Also: test concentration not given here. The conditions noted are these: S. cerevisiae BY4716 + rapamycin, higher = more signal, called active from +8 up or from −8 down.
The target of test [5] is Torsin-1A-interacting protein 2 (Homo sapiens) (UniProt Q8NFQ8). As to the kind of experiment: small molecules binding lysate-expressed LULL1 – cell lysate, human LULL1 lysate, 635/667 nm fluorescence, primary screen (AID 1092).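 Also: probe is lysate of COS7 cells overexpressing human LULL1; score merges per-feature 667 nm fluorescence with signal-to-noise.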 The conditions noted are these: small-molecule microarray, hLULL1 lysate binding, 635 nm fluorescence; higher = more signal.
Chain of Torsin-1A-interacting protein 2 (Homo sapiens) (Q8NFQ8 whole entry, looked up): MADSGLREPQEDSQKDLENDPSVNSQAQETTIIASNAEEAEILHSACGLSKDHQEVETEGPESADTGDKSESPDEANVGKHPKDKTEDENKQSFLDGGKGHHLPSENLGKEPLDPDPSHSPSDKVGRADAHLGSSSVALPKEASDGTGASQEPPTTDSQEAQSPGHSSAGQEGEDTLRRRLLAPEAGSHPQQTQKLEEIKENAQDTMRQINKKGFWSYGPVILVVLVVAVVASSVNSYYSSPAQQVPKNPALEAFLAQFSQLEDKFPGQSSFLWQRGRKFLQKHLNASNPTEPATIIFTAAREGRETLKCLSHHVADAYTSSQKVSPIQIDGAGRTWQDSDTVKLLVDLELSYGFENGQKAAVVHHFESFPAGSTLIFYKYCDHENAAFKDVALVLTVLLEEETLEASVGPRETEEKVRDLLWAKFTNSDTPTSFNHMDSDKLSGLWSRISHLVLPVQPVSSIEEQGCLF
Test [6] can be described thus: optical density change of DRC41 E. coli – strain DRC41, OD650, 24 h, E. coli filamentation project, primary screen (AID 1093).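 Also: MC1000 strain lacking acrAB efflux and sulA so SOS filamentation is blocked; test concentration not given here.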 The conditions noted are these: E. coli DRC41 growth, higher = more signal, called active from +8 up or from −8 down.
Test [7] in a line: probe aLefty2 binding to arrayed compounds – biochemical, biotinylated probe, 635/667 nm fluorescence, primary screen (AID 1094).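 Also: score merges spot fluorescence near 667 nm with spot signal-to-noise ratio.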 The conditions noted are these: small-molecule microarray, higher = more signal.
In test [8] the test system is Noggin (protein binding on small-molecule microarray). The experiment in a line: small molecules binding Noggin protein – biochemical, 635/667 nm fluorescence, primary screen (AID 1095).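 Also: score merges 667 nm feature fluorescence with signal to noise over triplicate slides.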 The conditions noted are these: 635 nm fluorescence, higher = more signal.
Test [9] addresses Neurogenic locus notch homolog protein 3 (Homo sapiens) (UniProt Q9UM47). The experiment in a line: small molecules binding NOTCH3 protein – biochemical, 635/667 nm fluorescence, primary screen (AID 1096). Conditions: small-molecule microarray, 635 nm fluorescence, higher = more signal.
The nature of test [10]: probe aEGFR binding to arrayed compounds – biochemical, biotinylated probe, 635/667 nm fluorescence, primary screen (AID 1097).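 Also: probe is a biotinylated anti-EGFR antibody binding compounds printed on slides; score combines fluorescence near 667 nm and signal to noise of each spot.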 Conditions: small-molecule microarray, higher = more signal.

Calls of active or inactive are those of the source.

Chain of Neurogenic locus notch homolog protein 3 (Homo sapiens) (Q9UM47 whole entry, looked up): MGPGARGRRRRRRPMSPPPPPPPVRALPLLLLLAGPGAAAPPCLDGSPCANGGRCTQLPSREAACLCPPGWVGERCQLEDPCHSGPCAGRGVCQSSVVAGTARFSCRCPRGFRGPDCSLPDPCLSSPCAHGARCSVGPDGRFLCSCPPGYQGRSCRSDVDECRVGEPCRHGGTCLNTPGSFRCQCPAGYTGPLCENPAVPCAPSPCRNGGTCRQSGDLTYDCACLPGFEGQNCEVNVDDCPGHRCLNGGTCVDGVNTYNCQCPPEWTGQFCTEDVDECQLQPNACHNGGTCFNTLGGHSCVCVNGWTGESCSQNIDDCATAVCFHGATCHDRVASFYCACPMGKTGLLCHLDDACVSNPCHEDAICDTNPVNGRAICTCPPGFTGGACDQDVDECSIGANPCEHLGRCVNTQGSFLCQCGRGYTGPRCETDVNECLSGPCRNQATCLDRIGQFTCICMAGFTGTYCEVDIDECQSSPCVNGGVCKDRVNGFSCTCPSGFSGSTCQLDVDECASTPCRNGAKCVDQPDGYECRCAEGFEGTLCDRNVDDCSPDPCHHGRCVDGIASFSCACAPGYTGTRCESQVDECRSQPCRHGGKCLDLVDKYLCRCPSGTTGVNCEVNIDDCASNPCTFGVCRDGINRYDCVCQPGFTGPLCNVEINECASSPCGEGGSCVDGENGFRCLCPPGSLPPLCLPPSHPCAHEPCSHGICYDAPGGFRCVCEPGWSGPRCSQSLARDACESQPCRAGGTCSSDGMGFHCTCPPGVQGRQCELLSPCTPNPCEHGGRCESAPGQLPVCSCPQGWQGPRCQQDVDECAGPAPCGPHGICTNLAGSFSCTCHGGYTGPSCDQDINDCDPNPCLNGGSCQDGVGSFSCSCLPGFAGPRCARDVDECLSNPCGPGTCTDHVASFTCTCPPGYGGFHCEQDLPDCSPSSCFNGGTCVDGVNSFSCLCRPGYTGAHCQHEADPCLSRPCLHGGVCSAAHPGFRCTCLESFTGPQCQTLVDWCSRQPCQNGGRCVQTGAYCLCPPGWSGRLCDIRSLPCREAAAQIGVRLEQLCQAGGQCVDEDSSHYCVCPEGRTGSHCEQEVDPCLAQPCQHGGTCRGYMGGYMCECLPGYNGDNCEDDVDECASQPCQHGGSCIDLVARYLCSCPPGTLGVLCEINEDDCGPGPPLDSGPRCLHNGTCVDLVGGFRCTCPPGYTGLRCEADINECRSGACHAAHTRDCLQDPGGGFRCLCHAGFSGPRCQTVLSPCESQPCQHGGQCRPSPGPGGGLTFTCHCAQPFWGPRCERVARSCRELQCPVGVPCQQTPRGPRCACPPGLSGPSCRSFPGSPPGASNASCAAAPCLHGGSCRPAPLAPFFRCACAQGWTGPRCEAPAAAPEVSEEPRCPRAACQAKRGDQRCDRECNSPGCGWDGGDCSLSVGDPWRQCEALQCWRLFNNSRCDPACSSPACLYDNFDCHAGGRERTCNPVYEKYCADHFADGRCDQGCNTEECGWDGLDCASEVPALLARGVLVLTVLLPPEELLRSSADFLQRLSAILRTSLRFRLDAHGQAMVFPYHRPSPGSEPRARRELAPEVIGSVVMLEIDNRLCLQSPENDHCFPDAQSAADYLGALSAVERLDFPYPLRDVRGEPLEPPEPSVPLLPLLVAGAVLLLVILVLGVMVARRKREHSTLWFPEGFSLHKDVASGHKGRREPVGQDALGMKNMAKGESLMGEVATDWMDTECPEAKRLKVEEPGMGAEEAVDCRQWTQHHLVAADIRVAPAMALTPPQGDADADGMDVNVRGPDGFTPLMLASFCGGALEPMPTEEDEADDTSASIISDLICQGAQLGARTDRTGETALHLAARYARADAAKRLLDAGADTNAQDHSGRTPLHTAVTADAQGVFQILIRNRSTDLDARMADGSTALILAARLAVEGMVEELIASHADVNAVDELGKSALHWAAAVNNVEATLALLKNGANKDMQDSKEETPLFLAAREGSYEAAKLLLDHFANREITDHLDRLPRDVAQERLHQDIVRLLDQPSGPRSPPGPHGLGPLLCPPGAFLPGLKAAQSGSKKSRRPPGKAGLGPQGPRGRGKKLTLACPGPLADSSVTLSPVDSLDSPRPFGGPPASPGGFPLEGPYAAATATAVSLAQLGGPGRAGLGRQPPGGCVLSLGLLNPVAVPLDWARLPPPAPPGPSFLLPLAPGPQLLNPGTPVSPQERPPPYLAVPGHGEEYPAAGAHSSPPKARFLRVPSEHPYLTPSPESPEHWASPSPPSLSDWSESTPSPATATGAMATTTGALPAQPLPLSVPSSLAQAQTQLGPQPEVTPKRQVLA

`COCCCNC(=O)[C@@]1(Cc2ccccc2I)c2ccccc2C(=O)N(Cc2ccccc2OC)[C@H]1c1ccc(CO)cc1`: the composite z-score was 1.56 in [1]; 2.77 in test [5]; -0.142 in test [7]; -1.22 in test [8]; -0.625 in test [9]; -0.331 in test [10]. Further, the z-score in test [2] was 0.634 (inactive); in test [3], 0.248 (inactive); in test [4] it was 1.07 (inactive); in [6], 0.62 (inactive).
Regarding `CCOC(=O)C[C@H]1[C@H](OC(=O)c2ccccc2-c2ccccc2)[C@@H](NC(=O)CC(C)C)c2cc(OCCCO)ccc2N1C(=O)c1ccccc1`, the composite z-score in test [1] is 0.768; in test [5] it was 0.583; in [7], -0.0859; in test [8], 1.3; in test [9], 1.09; in test [10], -0.159. The z-score in test [2] was -0.959 (inactive); in test [3] it was -0.613 (inactive); in test [4], -1.52 (inactive); in [6], 0.482 (inactive).
Turning to `C=C(CCCC)C(=O)CC[C@@H](OC(C)=O)c1ccc(OCCO)cc1`, the composite z-score in test [1] was 1.01; in test [5], 0.742; in test [7] it was -0.178; in [8] it was 1.53; in test [9], 1.13; in [10], -0.216. Besides, the z-score in [2] is -1.58 (inactive); in test [3], -2.48 (inactive); in test [4], -0.679 (inactive); in test [6], 0.44 (inactive).
For `COc1ccc(C(=O)Nc2ccc(CN3C(=O)[C@@]4(O[C@@H](CC(=O)N(CCO)Cc5ccccc5)[C@H]([Si](C)(C)c5ccc(OC)cc5)[C@H]4C)c4ccccc43)cc2)cc1`, the composite z-score in test [1] was 0.783; in test [5], 1.5; in [7], -0.116; in test [8] it was 1.55; in [9] it was 0.217; in test [10], 0.0326. Also, the z-score in test [2] is -0.884 (inactive); in test [3], -0.504 (inactive); in test [4], 1.94 (inactive); in test [6], 1.68 (inactive).
On to `CCCCN1CC=CC23O[C@@H]4/C=C\CCCOC(=O)C4[C@H]2C(=O)N(CCCCCCO)[C@@H]3C1=O` (stereo not given in full), for which the composite z-score was 0.988 in [1]; 3.56 in test [5]; -0.19 in test [7]; -0.676 in test [8]; -0.0185 in test [9]; -0.262 in test [10]. Further, the z-score in test [2] was -0.917 (inactive); in [3], -0.818 (inactive); in test [4], -0.771 (inactive); in [6], 1.79 (inactive).
In the case of `CCOC(=O)C[C@H]1[C@H](OC(=O)Cc2ccc3c(c2)OCO3)[C@@H](NC(=O)CC(C)C)c2cc(OCCCO)ccc2N1C(=O)c1ccc2ccccc2n1`, the composite z-score in test [1] was 0.516; in [5], 0.452; in test [7], -0.145; in test [8], 0.988; in [9], 0.647; in test [10], -0.178. Besides, the z-score in test [2] was -0.0651 (inactive); in test [3], -0.943 (inactive); in [4] it was -0.0443 (inactive); in [6], 0.431 (inactive).
For `COc1ccc(CCNC(=O)[C@@H]2c3ccccc3C(=O)N(C(C)C)[C@H]2c2ccc(CO)cc2)cc1`, the composite z-score in test [1] is -0.592; in test [5] it was 2.05; in test [7], 0.0129; in test [8], -1.3; in test [9], -2.01; in test [10], -0.238. Also, the z-score in [2] is 0.342 (inactive); in test [3], -0.264 (inactive); in [4], -0.0884 (inactive); in test [6], 1.39 (inactive).
Consider `CCCCCN1CC=CC23O[C@@H]4/C=C\CCCOC(=O)C4[C@H]2C(=O)N(CCO)[C@@H]3C1=O` (stereo not given in full), for which the composite z-score in test [1] was -0.0525; in test [5] it was 3.42; in test [7], -0.134; in test [8], 0.486; in test [9], -0.285; in [10] it was -0.0987. In addition, the z-score in test [2] was -0.402 (inactive); in [3], -1.15 (inactive); in [4], -1.46 (inactive); in test [6] it was 3.22 (inactive).
For `CC(=O)NCCCC[C@@H]1NC(=O)[C@H]2C[C@@H](C(=O)NCCCCCN)[C@@H](c3ccc(O)cc3)N2C1=O`, the composite z-score came out at 1.07 in test [1]; 2.05 in [5]; 0.0158 in test [7]; 1.35 in test [8]; 0.284 in test [9]; 0.0209 in test [10]. The z-score in test [2] is 0.447 (inactive); in test [3], -0.121 (inactive); in test [4], 1.01 (inactive); in [6], -0.475 (inactive).
Consider `O=C(N1CCOCC1)[C@]1(CCS(=O)(=O)c2ccccc2)N=C(c2ccc(OCCCO)cc2)O[C@@H]1c1ccccc1`, for which the composite z-score in test [1] was found to be 1.45; in [5], 3.26; in [7], 0.227; in test [8] it was 0.0673; in [9], 1.08; in [10] it was 0.0727. In addition, the z-score in test [2] is 0.825 (inactive); in test [3], 0.778 (inactive); in test [4] it was 2.98 (inactive); in test [6] it was 1.14 (inactive).
`COCCOC(=O)N1C(=O)[C@@]2(c3cc(C#CCCO)ccc31)[C@H](C(=O)N1CCN(c3ncccn3)CC1)[C@H]1C(=O)O[C@H](c3ccccc3)[C@H](c3ccccc3)N1[C@@H]2c1ccc(OCCO)cc1`: the composite z-score in test [1] is 1.53; in test [5], 3.11; in test [7], -0.025; in [8] it was 0.86; in [9], 1.05; in test [10], 0.0193. Besides, the z-score in test [2] was 2.26 (inactive); in test [3], 1.9 (inactive); in [4], 5.64 (inactive); in [6] it was -0.466 (inactive).
In the case of `CC(C)[Si]1(C(C)C)OCc2cc(-c3ccc(-c4ccc(Cl)c(Cl)c4)o3)nc(-c3ccc(Oc4ccccc4)cc3)c21`, the composite z-score in test [1] is -1.67; in test [5], -1.07; in test [7] it was 0.0358; in [8], -1.78; in test [9], -1.57; in test [10], -0.447. In addition, the z-score was 0.797 (inactive) in test [2], -0.504 (inactive) in test [3], 2.3 (inactive) in [4] and -0.888 (inactive) in test [6].
In the case of `COC(=O)[C@@]1(Cc2ccc(F)cc2)[C@H]2c3cc(C(=O)N4CCCC4)n(C[C@H](O)CO)c3C[C@H]2CN1C(=O)c1ccccc1`, the composite z-score was -0.399 in test [1]; 1.57 in [5]; 1.03 in test [7]; -0.123 in [8]; 0.176 in test [9]; 0.732 in test [10]. Also, the z-score in test [2] is -0.161 (inactive); in [3] it was 1.34 (inactive); in [4], -0.0363 (inactive); in test [6], -0.836 (inactive).
With `COc1cc2c(cc1OC)CN(C(=O)[C@@H]1[C@H]3C(=O)O[C@H](c4ccccc4)[C@H](c4ccccc4)N3[C@H](c3ccc(O)cc3)[C@@]13C(=O)Nc1ccc(C#CC4=CCCCC4)cc13)CC2`, the composite z-score in [1] is 1.55; in test [5] it was 2.44; in test [7], -0.0753; in test [8] it was 0.82; in test [9] it was 1.08; in test [10], 0.0324. Moreover, the z-score in [2] was 1.63 (inactive); in test [3], -0.921 (inactive); in test [4], 1.88 (inactive); in test [6], 2.11 (inactive).
